Measured values taken from PubChem BioAssay (EPA / NIEHS).
Records with an inconclusive call do not appear. Calls of active or inactive are those of the source. Rule for the calls, unless noted: active = hit-call score of the fitted dose curve at least 0.9, where 1 is the maximum; inactive = score below 0.9. Peptide text beside a SMILES is read from it.

Legend:
[1] = CCTE_Mundy_HCI_hNP1_Pro_ResponderAvgInten: CCTE's Proliferation Assay in human neuroprogenitor cells, Mundy Lab (AID 2284224; active = hit-call score of the fitted dose curve at least 0.9, where 1 is the maximum;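 note: human neural progenitor cells hNP1 derived from WA09 embryonic stem cells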)
How it was run: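 Proliferation was scored as BrdU labelling intensity in human neural progenitors derived from WA09 embryonic cells, measured 26.25 hours after chemical dosing. Activity was fitted relative to DMSO.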

[2] = TAMU_HCS_1.5hr_SingleDonor1434_Cytotoxicity: Cytotoxicity Assessment using High-content Screening (HCS) Fluorescent Imaging for the Texas A&M University (TAMU) 1.5-hr Human Induced Pluripotent Stem Cell (iPSC)-derived Cardiotoxicity Assay (AID 2284234; active = hit-call score of the fitted dose curve at least 0.9, where 1 is the maximum)
How it was run: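 Human iPSC-derived cardiomyocytes dosed at 0.2, 1, 10, 100 uM final (0.5% DMSO) for 90 min at 37 C. Hoechst 33342-stained nuclei counted by 10x high-content imaging; POD is EC10, a 10% drop in total cell count versus DMSO.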

[3] = CCTE_Mundy_HCI_Cortical_NOG_NeuronCount: CCTE's Neurite Outgrowth Assay in rat cortical cells for Neuron Count, Mundy Lab (AID 2284236; active = hit-call score of the fitted dose curve at least 0.9, where 1 is the maximum;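 note: neurons counted by imaging betaIII-tubulin and Hoechst stained cortical cells; cells exposed to compound for about 48 hours before fixation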)
How it was run: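 Read-out: neuron number by high-content imaging of betaIII-tubulin (Alexa Fluor-488) and Hoechst-labelled rat primary cortical cells.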

[4] = UKN2_HCS_IMR90_cell_viability: Viability Assessment in the University of Konstanz (UKN) Leist Lab Neural Crest Cell Migration Assay in human induced IMR90 Pluripotent Stem Cells (UKN2) (AID 2284233);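 note: viability of neural crest cells differentiated from IMR90 iPSC measured by calcein-AM fluorescence imaging; cells exposed to compound for 24 h after a 24 h migration phase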
How it was run: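 Human IMR90-derived neural crest cells were allowed to migrate for 24 h into a cell-free zone, then exposed to test chemicals for 24 h. Calcein-AM and Hoechst staining with high-content imaging gave viability, analysed against DMSO baseline.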

[5] = CCTE_Mundy_HCI_Cortical_Synap_Neur_Matur_NeuronCount: CCTE's Synaptogenesis and Neurite Maturation Assay in rat cortical cells for Neuron Count, Mundy Lab (AID 2284242; active = hit-call score of the fitted dose curve at least 0.9, where 1 is the maximum)
How it was run: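 Imaging-based neuron count in rat cortical cultures after chemical exposure from DIV 7 to DIV 12, with AraC added at DIV 5. Activity is fitted relative to DMSO.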

[6] = BSK_BT_PBMCCytotoxicity: PBMC Cytotoxicity Assessment in the BioMAP Diversity Plus: BT Assay (AID 2284225); settings: primary human B cells with PBMC;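 note: PBMC viability measured by Alamar Blue dye reduction fluorescence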
How it was run: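 75,000 cells/well; cpd 1 h → SEB + TSST-1 (20 ng/mL final each) → 90 h → Alamar Blue 6 h → fluor. 546/580 nm. DMSO = neg. control/baseline.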

[7] = read-out: Secreted IgG (sIgG), gene 3500; experiment: BSK_BT_sIgG: BioMAP Diversity Plus: BT Assay for Secreted IgG (sIgG) Biomarker Activity (AID 2284226); settings: primary human B cells with PBMC
How it was run: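 Secreted IgG from a human primary B cell–PBMC co-culture was measured by ELISA 24 hours after dosing, with DMSO defining baseline activity.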

[8] = BSK_BT_Bcell_Proliferation: Viability Assessment in the BioMAP Diversity Plus: BT Assay for B cell Proliferation (AID 2284227); settings: primary human B cells with PBMC
How it was run: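 Using a human primary B cell–PBMC co-culture, the assay measures total protein by sulforhodamine B absorbance as a gauge of proliferation after 72 h. Analysis followed the positive fitting direction with DMSO as baseline.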

[9] = read-out: Interleukin 6 (IL6), IL6 (gene 3569); experiment: BSK_BT_xIL6: BioMAP Diversity Plus: BT Assay for Interleukin 6 (IL6) Biomarker Activity (AID 2284228); settings: primary human B cells with PBMC
How it was run: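 Chemical added to human B cell/PBMC co-culture → 24 h → supernatant IL-6 by Luminex xMAP → fit vs DMSO baseline, upward direction.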

[10] = read-out: Interleukin 17A (IL17A), IL17A (gene 3605); experiment: BSK_BT_xIL17A: BioMAP Diversity Plus: BT Assay for Interleukin 17A (IL17A) Biomarker Activity (AID 2284229); settings: primary human B cells with PBMC
How it was run: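 Chemicals were added to a human B cell and PBMC co-culture. After 24 h, secreted IL-17A was measured with Luminex xMAP. Curves were fitted in the positive direction, with DMSO wells as baseline.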

[11] = read-out: Tumor necrosis factor (Homo sapiens) (UniProt P01375); experiment: BSK_BT_xTNFa: BioMAP Diversity Plus: BT Assay for Tumor necrosis factor alpha (TNF-alpha) Biomarker Activity (AID 2284230); settings: primary human B cells with PBMC
How it was run: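 Endpoint derived in the positive direction versus DMSO vehicle. Cells: B cells together with PBMC, exposed 24 h before TNF-alpha in the medium was read on the Luminex xMAP platform.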

[12] = read-out: Collagen III, COL3A1 (gene 1281); experiment: BSK_MyoF_CollagenIII: BioMAP Diversity Plus: MyoF Assay for Collagen III Biomarker Activity (AID 2284239); settings: primary human lung fibroblasts
How it was run: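 Compounds are added to primary human lung fibroblasts and left for 24 hours. Collagen III is then quantified by ELISA. Analysis takes DMSO as baseline and fits increases in signal.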

[13] = read-out: Interleukin 17F (IL17F), IL17F (gene 112744); experiment: BSK_BT_xIL17F: BioMAP Diversity Plus: BT Assay for Interleukin 17F (IL17F) Biomarker Activity (AID 2284243); settings: primary human B cells with PBMC
How it was run: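 Measures secreted IL-17F from a human B cell plus PBMC co-culture at 24 h post-dose by Luminex xMAP, with DMSO defining baseline activity.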

[14] = read-out: Actin alpha 1 (ACTA1), ACTA1 (gene 58); experiment: BSK_MyoF_ACTA1: BioMAP Diversity Plus: MyoF Assay for Actin alpha 1 (ACTA1) Biomarker Activity (AID 2284244); settings: primary human lung fibroblasts
How it was run: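 Measured by ELISA: alpha-smooth muscle actin in human primary lung fibroblasts 24 h after dosing, with DMSO as baseline and upward signal change as the fitted direction.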

Measured: AC50

Sequence of Tumor necrosis factor (Homo sapiens) (P01375 whole entry, looked up): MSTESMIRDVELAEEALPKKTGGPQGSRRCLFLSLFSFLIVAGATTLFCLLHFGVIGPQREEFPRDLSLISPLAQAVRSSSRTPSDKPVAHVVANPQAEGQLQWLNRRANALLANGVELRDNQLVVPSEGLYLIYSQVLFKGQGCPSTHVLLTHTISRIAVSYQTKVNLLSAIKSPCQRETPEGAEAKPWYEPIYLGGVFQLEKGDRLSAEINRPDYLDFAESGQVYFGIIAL

O=C(O)C(F)(F)C(F)(F)C(F)(F)C(F)(F)C(=O)O
inactive: [1]

COC(=O)[C@H](Cc1ccccc1)NC(=O)[C@@H](N)CC(=O)O (H-Asp-Phe-OMe)
inactive: [1] | [2] | [3]

CCCCNS(=O)(=O)c1ccccc1
inactive: [4] | [3] | [5]

CC1=CC=C(C(C)C)CC1
active: [7] 20 µM
inactive: [6] | [8] | [9] | [10] | [11] | [12] | [13] | [14]

O=C(Cl)c1c(Cl)c(Cl)c(C(=O)Cl)c(Cl)c1Cl
inactive: [6] | [7] | [8] | [9] | [10] | [11] | [12] | [13] | [14]

CC=C(C)C(C)=O
inactive: [6] | [7] | [8] | [9] | [10] | [11] | [12] | [13] | [14]

Cc1c(O)cccc1O
inactive: [6] | [7] | [8] | [9] | [10] | [11] | [12] | [13] | [14]

O=C1CCCCCCCCCCCN1
inactive: [6] | [7] | [8] | [9] | [10] | [11] | [12] | [13] | [14]

COc1ccc(C(=O)c2ccccc2)c(O)c1
inactive: [6] | [7] | [8] | [9] | [10] | [11] | [12] | [13] | [14]

COC(OC)(C(=O)c1ccccc1)c1ccccc1
inactive: [6] | [7] | [8] | [9] | [10] | [11] | [12] | [13] | [14]

CCCCC1C(=O)N(c2ccccc2)N(c2ccccc2)C1=O
inactive: [6] | [7] | [8] | [9] | [10] | [11] | [12] | [13] | [14]

CC/C=C\CCOC(=O)c1ccccc1O
active: [7] 7.02 µM | [12] 36.1 µM | [13] 20 µM | [14] 30.7 µM
inactive: [6] | [8] | [9] | [10] | [11]

O=C(Oc1ccccc1)c1ccccc1C(=O)Oc1ccccc1
active: [6] 20 µM | [8] 26.2 µM | [14] 30.2 µM
inactive: [7] | [9] | [10] | [11] | [12] | [13]

c1ccc2sc(SSN3CCOCC3)nc2c1
active: [6] 13.2 µM | [7] 8.43 µM | [9] 13.3 µM | [10] 20 µM | [11] 24.3 µM | [12] 28.4 µM | [13] 19.9 µM | [14] 25.4 µM

CCCCCC1=CCCC1=O
active: [7] 20 µM
inactive: [6] | [8] | [9] | [10] | [11] | [12] | [13] | [14]

C=CC(=O)NC(C)(C)C
inactive: [6] | [7] | [8] | [9] | [10] | [11] | [12] | [13] | [14]

CC(C)c1cccc(C(C)C)c1N
inactive: [6] | [7] | [8] | [9] | [10] | [11] | [12] | [13] | [14]

c1ccc2c(c1)[nH]c1ccccc12
inactive: [6] | [7] | [8] | [9] | [10] | [11] | [12] | [13] | [14]

Clc1cc(Cl)c(Cl)c(Cl)c1Cl
inactive: [6] | [7] | [8] | [9] | [10] | [11] | [12] | [13] | [14]

Oc1ccc(/C=C/c2cc(O)cc(O)c2)cc1
active: [7] 6.86 µM | [8] 24.5 µM | [9] 35.4 µM | [10] 20 µM | [11] 25.7 µM | [13] 23.9 µM
inactive: [6] | [12] | [14]

CCC1(C)C(=O)N(Cl)C(=O)N1Cl (centres undefined)
inactive: [6] | [7] | [8] | [9] | [10] | [11] | [12] | [13] | [14]

CCNc1nc(NC(C)(C)C)nc(OC)n1
active: [7] 13.9 µM
inactive: [6] | [8] | [9] | [10] | [11] | [12] | [13] | [14]

Nc1cccc(N)n1
inactive: [6] | [7] | [8] | [9] | [10] | [11] | [12] | [13] | [14]

C=CC(=O)OCCCCCCCC(C)C
active: [7] 20 µM
inactive: [6] | [8] | [9] | [10] | [11] | [12] | [13] | [14]

CCCCCCCCCCCC(C)=O
inactive: [6] | [7] | [8] | [9] | [10] | [11] | [12] | [13] | [14]

C=CC(=O)NCOCCCC
inactive: [6] | [7] | [8] | [9] | [10] | [11] | [12] | [13] | [14]

CC(C)[N+](C)(CCOC(=O)C1c2ccccc2Oc2ccccc21)C(C)C
inactive: [6] | [7] | [8] | [9] | [10] | [11] | [12] | [13] | [14]

Oc1c(Cl)cc(Cl)c(Cl)c1Cl
inactive: [6] | [8] | [9] | [10] | [11] | [13]
active: [7] 33.5 µM | [12] 16.5 µM | [14] 29.7 µM

O=C1CCCCCCCCCCC1
inactive: [6] | [7] | [8] | [9] | [10] | [11] | [12] | [13] | [14]

C=C(C)C(=O)OCCCCCCCCCCCC
inactive: [6] | [7] | [8] | [9] | [10] | [11] | [12] | [13] | [14]
